SMILES strings stand for the structures. Values joined by “and” are separate entries in the source; they are usually repeats but may differ in a detail not shown here. Identical values can stand only once. The campaign covered roughly 140,000 compounds. About 80 (0.06%) were called active. The sample holds actives, similar compounds and a random draw of the others, so the mix is not that of the screen. Rule as the data show it: active = displacement above about 50%; inactive = the rest.

The target in the assay is Heat shock 70 kDa protein 1A (Homo sapiens) (UniProt P0DMV8). In words: small molecules displacing fluorescent ligand from Hsp70 – biochemical, fluorescence polarization, primary screen (AID 583).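 Also: plate controls were vehicle for no effect and reference ligand for full effect.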 Conditions: Hsp70 fluorescence polarization probe displacement, mP; at 20 µM; hits give high values. Background: Polarisation of emitted light reports the rotation of a fluorescent probe.
Chain of Heat shock 70 kDa protein 1A (Homo sapiens) (P0DMV8 whole entry, looked up): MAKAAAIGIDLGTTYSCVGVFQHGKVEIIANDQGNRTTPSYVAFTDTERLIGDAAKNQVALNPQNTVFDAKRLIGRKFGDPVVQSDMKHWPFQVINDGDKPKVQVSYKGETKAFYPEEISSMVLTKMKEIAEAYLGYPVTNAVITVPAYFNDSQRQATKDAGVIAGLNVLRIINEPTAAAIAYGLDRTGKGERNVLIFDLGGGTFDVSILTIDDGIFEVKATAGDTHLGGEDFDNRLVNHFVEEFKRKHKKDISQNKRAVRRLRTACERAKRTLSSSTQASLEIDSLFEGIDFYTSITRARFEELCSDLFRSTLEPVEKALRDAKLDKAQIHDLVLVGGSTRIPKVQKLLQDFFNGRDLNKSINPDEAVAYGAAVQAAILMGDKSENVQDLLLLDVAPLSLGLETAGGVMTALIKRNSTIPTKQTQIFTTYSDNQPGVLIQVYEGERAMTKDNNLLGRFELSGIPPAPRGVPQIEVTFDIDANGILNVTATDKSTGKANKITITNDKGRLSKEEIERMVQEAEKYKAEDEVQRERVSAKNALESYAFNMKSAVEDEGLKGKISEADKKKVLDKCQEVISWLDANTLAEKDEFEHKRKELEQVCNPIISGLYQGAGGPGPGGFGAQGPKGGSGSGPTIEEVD
Take `CC1=C(C(=O)Nc2ccccn2)C(c2cccnc2)n2nnnc2N1` (configuration not stated): the displacement is 1.5% (inactive). The result for `CCOc1cc(C2Nc3ccc4ccccc4c3C3=C2CC(C)(C)CC3=O)ccc1O` (configuration not stated) reads 2.3% (inactive); that for `O=C(COc1ccc(Cl)cc1Cl)NNC(=O)CN1C(=O)/C(=C/c2ccc(Cl)cc2Cl)SC1=S`, 0.4% (inactive); that for `Cc1ccc(N2C(=O)C3CC=C(c4ccccc4)CC3C2=O)cc1` (configuration not stated), -0.4% (inactive).

Consider `CCOc1cccc(=O)c2c(C)oc(C)c12`, for which the displacement is 28% (inactive) and 19.3% (inactive). For `COCCOC(=O)c1ccc(NC(=O)COc2ccc(C)c(C)c2)cc1`, the displacement was 86.3% (active).

Take `O=C1NC(=O)N(c2ccc(Br)cc2)C(=O)/C1=C\C=C\c1ccco1`: the displacement was -7.2% (inactive). As for `Cc1ccc([N+](=O)[O-])cc1-c1ccc(/C=C(\C#N)C(=O)NCc2ccco2)o1`, the displacement was 75.7% (active). Turning to `COc1ccc(CNC(=O)c2c(Cl)cccc2Cl)cc1`, the displacement is 5.5% (inactive). Regarding `CCOC(=O)c1c(NC(=O)c2cccnc2)sc2c1CCC2`, the displacement is -2% (inactive). For the compound `N#Cc1c(NC(=O)CCCN2C(=O)c3ccccc3C2=O)sc2c1CCCC2`, the displacement was 2.9% (inactive). On to `Cc1ccc(C)n1-c1ccc(O)c(C(=O)O)c1`, for which the displacement is 98.2% (active).

As to `Cc1cc(Br)cc2c(N=Nc3cccc4cccnc34)c(O)n(C)c12`, the displacement was 3.2% (inactive).

With `O=C1NC(=S)N/C1=C/c1ccc(-c2cc([N+](=O)[O-])ccc2Cl)o1`, the displacement was 17.3% (inactive). Turning to `O=C(Nc1cccc2nsnc12)c1ccc(Cl)cc1Cl`, the displacement was 3.7% (inactive).

Regarding `O=C(O)C1Nc2c(cccc2[N+](=O)[O-])C2C=CCC12` (configuration not stated), the displacement is 76.9% (active).

For the compound `Cc1ccc(N=C2NC(=O)/C(=C/c3ccc(O)c([N+](=O)[O-])c3)S2)cc1Cl`, the displacement is 66.9% (active). For `Cc1ccc(NC(=O)CSc2nnc(-c3ccccc3Br)o2)cc1C`, the displacement is -2.9% (inactive).

As to `Nc1nc(CSc2nc3ccccc3[nH]2)cs1`, the displacement is -1.6% (inactive). Consider `O=C1N/C(=N/N=C/c2ccccc2)SC1Cc1ccccc1Cl` (configuration not stated), for which the displacement was -1.4% (inactive). Next, `O=C1NN(c2ccc(Cl)cc2)C(=O)/C1=C\c1ccc(-c2cccc(C(=O)O)c2)o1`: 16.5% (inactive); `COC(=S)N/C(=N/S(=O)(=O)c1ccc(Cl)cc1)c1ccccc1`: 0.8% (inactive).

Regarding `COc1ccc(Cn2c3nc4ccccc4nc3c3c(=O)n(Cc4ccco4)cnc32)cc1`, the displacement is -6% (inactive). On to `COc1ccc(OC)c(NC(=S)NC(NC(=O)Cc2ccccc2)C(Cl)(Cl)Cl)c1` (configuration not stated), for which the displacement is -6.4% (inactive). As for `CCc1ccc(N2C(=O)/C(=C/c3ccc(I)o3)C(=O)NC2=S)cc1`, the displacement was 84.7% (active).

`C=CCN1C(=O)/C(=C\c2ccc(-c3ccc([N+](=O)[O-])cc3)o2)C(=O)NC1=S`: the displacement was 2.8% (inactive). Next, `Brc1ccc(/C=N/c2ncn[nH]2)cc1`: 3.3% (inactive); `Cc1cc(C)c(C(=O)CSc2n[nH]c(=O)n2C2CC2)cc1C`: 0.8% (inactive); `Cc1ccc(C)n1-c1cc(C(=O)O)cc(C(=O)O)c1`: 8.5% (inactive).

For the compound `O=C1NC(=O)/C(=C/c2c(F)cccc2Cl)S1`, the displacement is 4.2% (inactive). Next, `O=C1C(=Cc2ccc(I)o2)C(=O)c2ccccc21`: 10.7% (inactive); `Cc1c(NC(=O)c2ccccc2[N+](=O)[O-])cccc1-c1nc2cc(Cl)ccc2o1`: 60.1% (active); `CCOC(=O)c1sc2ncc([N+](=O)[O-])c(NC)c2c1N`: -5.6% (inactive).

Regarding `Cc1oc(-c2ccc(Cl)cc2)nc1CN1CCCC(C(=O)NCc2ccco2)C1` (configuration not stated), the displacement is 0.5% (inactive).

Consider `O=C(O)CCCCCCCCCCN1C(=O)/C(=C/c2cccc(Br)c2)SC1=S`, for which the displacement was 56.6% (active). As to `CCOc1ccc(N2C(=O)/C(=C/c3ccc(I)o3)C(=O)NC2=S)cc1`, the displacement was 96.7% (active).

Take `O=C(Nc1ccc2c(c1)OCCO2)c1cnc2ccccn2c1=O`: the displacement was 0.6% (inactive). With `O=C(O)C1Nc2c(O)cccc2C2C=CCC12` (configuration not stated), the displacement is 16.1% (inactive). With `O=C(N/N=C/c1ccccc1OCc1ccccc1)c1ccccc1O`, the displacement was 6% (inactive). `Cc1cc(C)c(NC(=O)c2c(-c3ccccc3)noc2C)c(C)c1`: the displacement is 1.9% (inactive). Turning to `Cc1ccc(-c2cc(C(=O)N/N=C/c3ccc([N+](=O)[O-])cc3)[nH]n2)cc1`, the displacement was 1.8% (inactive). For the compound `Cc1nc(=O)c(-c2ccccc2)c(C)n1-c1ccc(C(=O)O)c(O)c1`, the displacement was 0.2% (inactive).

As for `Cc1cc(NC(=O)CN2CCN(c3ccccc3F)CC2)nc2c1c(=O)oc1ccccc12`, the displacement is 1.7% (inactive). Regarding `Cc1ccc(C(=O)O)cc1-n1c(C)ccc1C`, the displacement was 67.8% (active). On to `COc1cc(/C=C2/SC(=S)NC2=O)cc(Cl)c1OCc1ccc(Cl)cc1Cl`, for which the displacement was 94.8% (active). In the case of `CCOc1ccc(N2C(=O)/C(=C/c3ccc(OCc4cccc(C(=O)O)c4)cc3)C(=O)NC2=S)cc1`, the displacement was 5.7% (inactive). As for `O=C(O)c1ccc(-c2ccc(/C=C3\SC(=S)N(c4ccc([N+](=O)[O-])cc4)C3=O)o2)cc1`, the displacement was 55.5% (active). As to `Cc1ccc(/C(N)=N/OC(=O)c2ccc(Br)cc2)cc1`, the displacement is 1.1% (inactive).

Regarding `COc1ccc(CC(=O)c2cc(OC)c(OC)cc2CC(=O)O)cc1OC`, the displacement was -0.7% (inactive).

For `N#Cc1cccc(-n2c(-c3ccccc3)nnc2-c2ccccc2)c1C#N`, the displacement is -2.8% (inactive). Take `CCCN1C(=O)/C(=C2\SC(=S)N(CCC(=O)O)C2=O)c2ccccc21`: the displacement is -0.7% (inactive). With `O=C(CCCC(=O)N1CCCCC1)NCc1ccco1`, the displacement was -1.6% (inactive). As for `Cc1ccc(C)n1-c1ccc(OCC(=O)O)cc1`, the displacement is 62.2% (active).

As for `Cc1ccc(N2C(=O)c3ccc(C(=O)O)cc3C2=O)c(C)c1`, the displacement was 0.7% (inactive). The result for `CC(C)(C)NC(=O)c1cccc(N2C(=O)c3cccc([N+](=O)[O-])c3C2=O)c1` reads 1.9% (inactive). `Cc1c(C#N)c2nc3ccccc3n2c(=O)/c1=C/c1sc2ccccc2c1O`: the displacement is 2.1% (inactive). In the case of `N#Cc1cc2c(nc1SCc1ccc(Br)cc1)CCCC2`, the displacement was -3.8% (inactive). For the compound `COCCOC(=O)c1ccc(NC(=O)COc2ccc(C)cc2)cc1`, the displacement is 3.9% (inactive).

`O=c1oc2c(O)c(O)ccc2c2c1CCC2`: the displacement was 1.2% (inactive). In the case of `Cc1ccc(C)n1-c1ccc(C(=O)O)c(Cl)c1`, the displacement is 33.7% (inactive). The result for `O=c1[nH]c(=S)n(-c2cccc(Cl)c2)c(O)c1/C=C1/C=CC=N1` reads 10% (inactive).

Turning to `CC1CCCCN1CCNC(=O)CC1Oc2ccccc2NC1=O` (configuration not stated), the displacement is 9.4% (inactive). Next, `O=C1NC(=S)N(c2ccccc2F)C(=O)/C1=C/c1ccc(I)o1`: 81.7% (active).

For the compound `O=[N+]([O-])c1ccc(C2Nc3ccc([N+](=O)[O-])cc3C3C=CCC32)cc1` (configuration not stated), the displacement was 0.4% (inactive). Take `O=C(Nc1ccccc1)c1ccccc1C(=O)N1CCCCC1`: the displacement was 4.4% (inactive). As for `Cc1ccc(C)n1-c1sccc1C(=O)O`, the displacement is 24.9% (inactive). Regarding `N#Cc1c2c(c(NCCCCO)n3c1nc1ccccc13)CCC2`, the displacement is 55% (active).

Regarding `CC(Oc1ccc2c3c(c(=O)oc2c1)CCCC3)C(=O)c1ccccc1` (configuration not stated), the displacement was 2.3% (inactive). Consider `COc1ccc2[nH]c(=O)c(CN(C(=O)c3ccco3)C3CCCCC3)cc2c1`, for which the displacement was -0.4% (inactive).

Turning to `Cc1cc(I)c2c(c1)C1C=CCC1C(C(=O)O)N2` (configuration not stated), the displacement is 23.8% (inactive). Take `CC(=O)C(C(C)=O)c1c(Cl)c(O)c(O)c2c(C(=O)c3ccccc3)coc12`: the displacement is 1% (inactive). With `O=C(Cn1c(=O)n(CC2CCCO2)c(=O)c2ccccc21)N1CCN(c2ccccc2)CC1` (configuration not stated), the displacement is 4.1% (inactive). For the compound `CC(C)c1ccc(-c2nc(N)c3c(=O)oc4ccccc4c3n2)cc1`, the displacement is 0.4% (inactive).

Consider `O=C(O)c1cccc(N2C(=O)c3ccc4c5c(ccc(c35)C2=O)CC4)c1`, for which the displacement was 70% (active). The result for `CC(=O)c1ccc(-n2c(C)ccc2C)cc1` reads 6.4% (inactive); that for `O=C1/C(=C\c2ccc(-c3ccc([N+](=O)[O-])cc3)o2)SC(=S)N1c1ccc(O)cc1`, 1.6% (inactive). `CCc1nnc(SCC(=O)N2CCCc3ccccc32)nc1CC`: the displacement is 0.4% (inactive). Consider `CC1(C)OC(=O)C(=Cc2ccc(-c3ccc(Cl)cc3Cl)o2)C(=O)O1`, for which the displacement is -3.2% (inactive).

Consider `O=C1NC(=O)N(c2ccccc2F)C(=O)/C1=C/c1ccc(I)o1`, for which the displacement is 20.6% (inactive).

For the compound `COc1ccc(CCNC(=O)CSc2nc3ccccc3o2)cc1OC`, the displacement is 0.2% (inactive). Next, `Cc1ccc(NC2=C(Cl)C(=O)N(c3ccccc3Cl)C2=O)cc1C`: 0.5% (inactive). Take `COc1ccc(-c2cc(C(F)(F)F)nc(-n3cc(Br)cn3)n2)cc1`: the displacement was -0.2% (inactive). The result for `Cc1nn(-c2ccc(F)cc2)c(C)c1NS(=O)(=O)c1ccc(Cl)cc1` reads 1% (inactive); that for `CCOc1ccc(N(CC(=O)NC2CCCCC2)S(=O)(=O)c2ccc(Cl)cc2)cc1`, 2.4% (inactive). `Cc1ccc(-c2ccccc2)n1-c1cccc(C(=O)O)c1`: the displacement was -1.8% (inactive).

For the compound `N#CCOc1ccccc1/C=N/c1sc2c(c1C#N)CCCC2`, the displacement was -0.5% (inactive). `Cc1ccccc1-n1c(O)c(C=C2C=CC=N2)c(=O)[nH]c1=S`: the displacement was 44.3% (inactive).

For `COc1cc(OC)cc(C(=O)N2CCN(C(=O)c3cccc(F)c3)CC2)c1`, the displacement was 2.3% (inactive). As to `C=CCn1c2ccccc2c2nnc(SCC(=O)Nc3sc4c(c3C#N)CCCC4)nc21`, the displacement is -2% (inactive). As to `Cc1ccc(/C(N)=N/OC(=O)c2ccccc2F)cc1`, the displacement is 2.5% (inactive).

`Cc1ccc(-n2[nH]c(=O)c(/C=c3/c(C)c(C#N)c4nc5ccccc5n4c3=O)c2O)cc1C`: the displacement was 83% (active). As to `O=C(O)c1ccc(-n2cccc2)cc1O`, the displacement was -0.2% (inactive).

The record behind these values is PubChem BioAssay AID583 (Sanford-Burnham Center for Chemical Genomics, 2007).
